Assay results taken from the supplement of paper PMC10681739.
± gives the standard deviation of the averaged measurements. Over roughly 4,000 sequences, “arbitrary fluorescence units” has its median near 830; the highest 2% begin near 6,500. For the sample, the highest values were picked, then their nearest neighbours and some sequences at random.

Biological target: RUNX1 (UniProt Q01196)
Assay: RUNX1 binding intensity (PBM fluorescence), RUNX1 alone (arbitrary fluorescence units); higher = stronger binding
Conditions: RUNX1 concentration 2 nM; ETS1 concentration 0 nM
Procedure: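 gcPBM on 36-bp genomic-derived probes (partner site mutated) containing one RUNX1 site and no ETS1 site. Recombinant human RUNX1 (2 nM) was incubated alone or with ETS1 (25 nM) and detected by anti-RUNX1 antibody fluorescence. Values are medians over 4 replicate spots (not normalised). The probes sit in constant array flanks that are not printed.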

Chain of RUNX1 (Q01196 whole entry): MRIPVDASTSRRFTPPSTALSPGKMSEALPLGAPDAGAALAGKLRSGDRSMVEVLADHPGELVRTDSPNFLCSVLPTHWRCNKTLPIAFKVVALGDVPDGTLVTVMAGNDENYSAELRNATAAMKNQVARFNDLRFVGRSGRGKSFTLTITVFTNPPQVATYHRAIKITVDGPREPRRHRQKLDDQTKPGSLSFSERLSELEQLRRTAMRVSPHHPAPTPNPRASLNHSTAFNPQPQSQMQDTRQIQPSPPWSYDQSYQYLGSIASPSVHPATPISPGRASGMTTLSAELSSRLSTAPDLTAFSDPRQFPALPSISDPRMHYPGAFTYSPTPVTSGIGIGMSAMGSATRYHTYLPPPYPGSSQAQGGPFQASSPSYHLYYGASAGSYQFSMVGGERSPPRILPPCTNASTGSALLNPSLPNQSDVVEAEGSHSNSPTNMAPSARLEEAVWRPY

Row | Sequence | RUNX1 binding intensity
1 | CGTCCCCGCAAAGCCGCGGCAGAAACTCCCGGCGGT | 1270
2 | TTGATAGCAAACCACACTCGGCACAGAAAGGAGAAC | 1020
3 | AGAGTCTTTTTTACTGAGCGTTTGCGGTTTTGACTT | 8560
4 | AACTTGTGGGGTTTTCTTCTGATCTTGCTCCCCGCT | 998
5 | GCCGTGAATGCGGGCTCTCCTGCCGTAAGCTGCCCC | 824
6 | TTGCACTCTGCGGGGACGGGAGAAGGAACGAAAAAT | 805
7 | TTTAATTCTGTGGTTAGAAGTAAAAGGACGTAAAGG | 3370
8 | ACGTCTGTTTACTGTGATTGAAACCGCAAGAAGAAG | 9630
9 | TCTGGGAGATGGAGTTCACAGCGCTGCGGGGCCGGA | 674
10 | TCCGCTTCTGTGGTCTGATCTTGCTGGGGCTGAACC | 1090
11 | GGTCTGCGGCGCGCGGGATGCTGGGCAATGTAGTTT | 784
12 | TAGGTCTGTGGGTGACGTCTGTTTACTGTGATTGAA | 842
13 | GCCGATGAGGAGGTGAGGGCCAACCACACTGCTCAG | 870
14 | CATGACCTCCTCGCACAAGAATGCGGGGGTGGGGGT | 1050
15 | AGTGCTGTGGTTTGACTTTGTTTTTACTGTAGCCAG | 1880
16 | CCGGGACCGCGGCTTGGGCTCACGGCCACTGCCGAC | 703
17 | TGCTTCCCTTCAGTGCCGACAGCGAAAACCGCTGCC | 795
18 | TGACGGCTGCACGGGCGCAGCGGCGGCCCGCAGGGG | 736
19 | ACCCCGAAAGTGTGGGCGCGGCTGCGGTTTAACCCG | 7200
20 | TTTGCACACATGCTGGCCTCCGCCTGACCACCTCCT | 985
21 | TCAGAACTTGGTTTTGAGAGTTTACTGTTTTCTTGA | 785
22 | GGTGGACCTGTGGTTTGCAACACAGAAAGAGACTAT | 1640
23 | GTGGCGCGGTGGGGCGCGGACCCGAAACTGCCAAGT | 706
24 | CCATTCTTACGGTGGAGATGGCTGCGGCCGTGGCGG | 815
25 | ATTTCCATTTACGGACTCTTCTCCTGCCCGCAGGGC | 1020

Row | Sequence | RUNX1 binding intensity
26 | TCCTGTGGCTTTGGGGTTCCTTGTTGCCTGGGCTGG | 1110
27 | CCGAGTGGCGGTTGTTTCAAGATGGCGGAGGTGGCA | 789.5 ± 6.2
28 | ACGCCGCGCATACGCGCTTTACGGCGGCCGCAAAAT | 801
29 | AGATTCTAGGCAGTGTCTGTAGCCGCAGCTGAGGGT | 736
30 | CACCCCGCCTCTGCGGGACCACTTCAGGCGCCTTCT | 876
31 | TTGGCCTCGCCGGGACCCCTTGCACCGCGGACACAG | 776
32 | CTGCCTGCCCCACAGCATGCAGGGACAGGCAGTGGG | 633
33 | GGTCTGGAGGACGTTTGCAGCTGCTGTGGGTGGTGG | 787
34 | ACTCTGCGGCCCAGCTGCTTCTGTGCACAGGCAATA | 791
35 | CTCAGCCCACCGCTGCGCGGCCGAAAGTCGGAGGTT | 760
36 | AGGCTTTGCTGCCACAAACTTTCGTGCCACGAACCT | 779
37 | CCACTAGCAGCAAAACGGGCCGAGGGACCGCAAGCA | 821
38 | TGTGGCAACCACAGCCCCAAAACAAAGAGGAGACAC | 1040
39 | GAGGTGGTCAGAGCCTCCCTTGACATGAAACAAGAA | 724
40 | CACCTCCCACTCACCACAGAGTTTCATGGTGTTTTA | 1090
41 | TTGTGGTAGGGAAATCCACTTACCCCCTCCTCATGT | 808
42 | CTCTCCAGACCGCGCATTTTGGGTCTCGGAGGAGGT | 735
43 | CTACCGGGAGTGCGGGTCGCGCTTCAGGCGGCGTCC | 724
44 | CTGACAGCCTCCGCACAAAGCGCGGTCTATTTCTCC | 918
45 | ATGTTAACACCCTGCCATGAAAACCGCAAGAAGGGC | 11200
46 | CAGGCTGCTTCAGGCGCGCGGCAGAGCGGTCAGAGC | 716
47 | TGTTACCACTGTTAGACTAGAGAGCATGCTGTTGTT | 841
48 | AGTATACTGTGGTGAGAAACTGCCTGCCATACCAGC | 824
49 | ACTGTGCGTTGAGGTCGTCCGCCATCTGCTGCAGCT | 745
50 | CCCCTTGCCGTTCTCCGAAAGTGCGCGGGTTGGAGC | 868

Row | Sequence | RUNX1 binding intensity
51 | TCGGGAGGTGGCATGCTGACTCACCTGTGGCTTGTT | 797
52 | AAAACGCGCAAATACGGTGGCTGCGGCCCGCGGGCA | 693
53 | AACCCCTTGCACCGCGGACACAGCTTCTTCTTCCCC | 1080
54 | AAGAAAGGTTCCAGCCTGCGCCCTGCTACCGCGGCG | 738
55 | TAGGGGGGCGCGGTGAGCCCCGGCGGGAATCGAAGC | 716
56 | AATTAAATTGTGGTAGATAGTAAAAGGACGTAGTTA | 943
57 | TCAAGAAAACAGTAAACTCTCAAAACCAAGTTCTGA | 736
58 | GGTGTTACACCGCAGCCTTCCATGAAGGGGCAGGGG | 1220
59 | AGTTGCATACGCGGTATTGGGCAGGCAATGGCAGGG | 738
60 | CCAGCATGTGGGCTCTGAACCTGAAGCAACAGGCTC | 796
61 | GCTGCGGCGGCGGCGAAGAGACAACCTCCGCTGGAA | 793
62 | AGCACCACATTCTACACCTCCACCTCATGCTGCGTC | 1180
63 | CAGCATGTGGGTGCACACACCGATTCCTTAGAGGTT | 811
64 | TCGCCCGCCGCTTCATGTCGCGGCGCCGCAGAGGCC | 781
65 | TCGTGAAAAAGGAGGTGGATAAAGTGGTTACGGCAA | 779
66 | TTTGTTGTTCAGGGTGCGAGGCGGCCGCAGCTTCCA | 936
67 | GGGCAGGCCGTATGTGGGAGACCACAAAGCCCAAGG | 787
68 | GACGCAGCATGAGGTGGAGGTGTAGAATGTGGTGCT | 760
69 | CTCCTGCGGCGACACGCCTAGCAGACGGCGCAAGGC | 773
70 | GACAACCTACCACAGCCTTCCTTTCGGGCGCTCAGG | 1040
71 | GCCCCTCTTTCTGACTCACACAACCGCCTCTAGTCT | 1540
72 | AGCTGAGGTCGCGGTGCAGCAGCAGCAAACGTGATA | 1010
73 | GGTGGACCTGTGGTTTGCAACACAGAAAGAGGTGGC | 1580
74 | ATGCCAAGGGACCTCCCTCCACAACCGCCCCCAGCT | 930
75 | TTGCCGTAACCACTTTATCCACCTCCTTTTTCACGA | 2720

Row | Sequence | RUNX1 binding intensity
76 | GCAACCGCACTCCGAAAGCTCTGGGCCTGAAGAGTC | 943
77 | TGGCTACCCGAAAGGCGCGTTGGCTGCGGCTACGCA | 733
78 | AGCCGTGGTCAGCAGCAGCACGACTGCCGCCTCCGC | 770
79 | CTGGAACCGCAGGATCCTTGCTGCGTCCTCTCGGTC | 2340
80 | AGCGCCACCGCAGTGATGCAAGTCGGCAGTTGTAGT | 926
81 | ACTTGACTGCCTGTGGGGTGTGTGGTGTCTGCACTT | 822
82 | AGACTAGAGGCGGTTGTGTGAGTCAGAAAGAGGGGC | 724
83 | TTACAGGGGCCGGGAGTGGCCTGCGGGCGGAGAAGT | 738
84 | ACGTCATCCCGCAGGGCTGGCGCGCCCGGCGCAGTC | 779
85 | CCCCACATACGGGGGCCGGGGCCGGGCTGTGGGCTT | 755
86 | TCCTCCGTTCCCGTAGTTCCGAGTTGCGGTTTCTCC | 7620
87 | GACAGTTTTCGGGCCTAGTTTGCGGCTGCTCCTGCC | 891
88 | GTGACCACTGCCTAGTTACTGCCAGCTGAACGAAGG | 729
89 | CATTCATGTGGCTTATAGGCACACCCTGCCTGCCTA | 824
90 | TTCTGTGGGGACAATTAGGGTTTCTGGGTTTTCTGA | 865
91 | CGTTTACTGTGGCTGCAGCTCTCCCCACCCACACAC | 979
92 | TGAAGGCAATTGACGAACACGTGACGCGGTCGGGCG | 721
93 | GTAGCCGGGTGTTACGGAGCGCTGCGGGCAAAGCAG | 671
94 | GGAGGAAGGCAGCAAAGAAAGAGGTGGTTTCGGCAC | 783
95 | ATAACTTGCGGCAAATGCTGGAGGCAGTACCGCCTT | 840
96 | CTTCTTGCTGCTGAGACTGATACAGCCCGCAAAGCT | 816
97 | GTCGCCGGGATCACCGCAAACGCTTGCTGCTTGCGC | 1190
98 | GTTTTCAAGGCAGCAAGTGGCTGTGGTGGCACGGAG | 837
99 | ACCTGATGCCGGGGCACCGCCAGATGTGGCCACGAG | 872
100 | CGGCCCCCGGGGTGGTTAGCGCTTACGGGGTCGAAG | 714

Row | Sequence | RUNX1 binding intensity
101 | GAGGCGTTGCCGCCTCCTTTTCGCGGTTGCCTTCTC | 988
102 | TTTATCCTTATTTGCTGGCTTCGCCCACAAGCACAG | 1010
103 | CGTTTACTGTCTGGGACTGCGCCCACGCGGTCACGT | 871
104 | TCACAATCGCCCACAAAGACAGCAAGTAACTGTCAG | 892
105 | CACCTTTGTTGTGGTTTGTAAACGGAGACAAAAACA | 1460
106 | CCTAAGTAACCACATTCTCGCTTGCTCCTTCCACAC | 3680
107 | TCCACAATTCCCAGGAGTCTCTGCGGCCGCGCGGAG | 830
108 | CGAGTCAGCAAATCACAGCTCTGCGGGTGGGCTCCT | 739
109 | GAGTGGGCGGTAACTCGCAGGCCGAACGTGACGCAA | 740
110 | ACGAGGTTTCGTGCAGGCTCCAGCCGAGACCACATC | 744
111 | GGCGCCTCTTTGCGCCCCCGCCCACAATCGAGCGCA | 826
112 | ACAGACAGCAGCCTGAGCTCGTGGTTAGAACACCCT | 796
113 | TACCTAGACCCTTGCCGCCCTTACCGCGGCCAGACA | 901
114 | CACTTGGTCTTGCTGCCCTTGTGGCCCTAACACCCT | 841
115 | GTAGTAAGTTGTGGTTAAAAGAGAGGACGTTCAGAG | 7590
116 | CCTTTGTTGTGGTTTTTGCAGAAAGAGAAGGGTTAG | 10600 ± 540
117 | GTAGGGGAGGGACCGCAGGGAGGCGGCAGTCCTTGT | 931
118 | TCAAAGCTGCGGGGTTTCATTGCCTGTTCCTGAACA | 693
119 | ATCTTGTTCAGGCTCAAAGGGAAACCGCTGCTTTTC | 914
120 | AACTGGGCTGAAAGAACGGCTAACCGCAAGCTGCCG | 13200
121 | CATGAGAAACACCCTGCCCAACCACCTGACTACAAG | 1080
122 | GCAATCTTGACCACAACATGGAGACAGGCAATCAAA | 1540
123 | GAAACCACAACCTACCCCAGCCTTACTTTCGGGCGC | 3300
124 | CAACGCTTGCCGACCGCCAGCAGGAGGTGGTGGGCG | 755
125 | GAGGAGGAGGTGCGCTGGCTGTTCTGCTGCGGGCCG | 704
